Bioassay records as filed in PubChem.
Rows were chosen to be rich in hits. Some 2.9% of all compounds tested hit in one or more screens of this group.
H9c2 protect: modulators protecting cardiomyocytes from myocardial damage. H9c2 cardiomyocytes, H2O2 injury protection, ATPLite, 2 h. protection from H2O2 cell death, % at 20 µM. actives 0.63% (n = 360,000). AID 588492;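 active means compounds giving at least 50% protection of heart cells from peroxide-induced death in the single-dose screen, raw or plate-pattern-corrected value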;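 further: 0% = DMSO wells with peroxide and 100% = DMSO wells without peroxide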
Myeloid diff 2: promotes myeloid progenitor differentiation; calls only at 10 µM; ER-HoxA9 myeloid progenitors, lysozyme-GFP differentiation, flow cytometry; actives 1% (n = 360,000);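 active means normalized GFP-positive differentiation at or above the plate's own cutoff, the solvent-only control mean plus 3 SD; inconclusive means no clear call, values can overlap the other calls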;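 further: cells exposed to compound for four days before flow analysis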
DAGLB inhibitor: blocks human DAGLB lipase activity | HEK293T DAGLB membrane lysate, EnzChek fluorogenic substrate | inhibition, % at 5.17 µM | actives 0.059% (n = 340,000) | Q8NCG7; in the data active means inhibition above about 34%;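 further: 0% = enzyme with vehicle and 100% = wells lacking enzyme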
Target sequence (Q8NCG7 whole entry, looked up): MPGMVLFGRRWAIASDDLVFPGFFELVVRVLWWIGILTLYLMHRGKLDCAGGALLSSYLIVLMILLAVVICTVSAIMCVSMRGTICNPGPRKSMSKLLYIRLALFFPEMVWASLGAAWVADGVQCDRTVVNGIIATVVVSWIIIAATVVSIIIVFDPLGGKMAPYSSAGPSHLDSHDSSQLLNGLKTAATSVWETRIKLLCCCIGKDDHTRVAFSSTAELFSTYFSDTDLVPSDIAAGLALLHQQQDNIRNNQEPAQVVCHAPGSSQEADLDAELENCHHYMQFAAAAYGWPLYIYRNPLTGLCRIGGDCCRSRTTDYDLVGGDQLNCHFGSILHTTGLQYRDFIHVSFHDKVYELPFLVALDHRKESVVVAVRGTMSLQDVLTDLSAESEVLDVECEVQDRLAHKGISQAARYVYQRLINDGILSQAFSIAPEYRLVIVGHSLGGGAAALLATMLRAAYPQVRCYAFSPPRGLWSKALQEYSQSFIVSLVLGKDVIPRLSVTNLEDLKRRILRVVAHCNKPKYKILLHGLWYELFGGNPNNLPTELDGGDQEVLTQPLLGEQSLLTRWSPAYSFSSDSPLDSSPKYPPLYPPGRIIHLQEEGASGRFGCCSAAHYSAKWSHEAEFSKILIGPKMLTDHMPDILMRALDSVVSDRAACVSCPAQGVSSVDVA
HGIII-sPLA2 inh: Inhibits HGIII-sPLA2 liposome hydrolysis, primary screen | Q9NZ20 | QFRET BODIPY PC-A2 liposome hydrolysis, fluorescence | actives 0.56% (n = 370,000) | inhibition, % at 12.2 µM;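 active means inhibition above mean plus 3 SD of compounds lying within the high and low control bounds, cut at about 19% in these data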;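 further: 0% = median of test compound wells and 100% = no enzyme DMSO wells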
ABHD5 PLIN5 PPI: blocks binding of human ABHD5 to perilipin-5 | actives 0.78% (n = 360,000) | inhibition, % at 4 µM | Q00G26+Q8WTS1 | Split G. princeps luciferase complementation, luminescence, 4 h | AID 602281;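 active means inhibition above the mean inhibition across every tested compound plus 3 SD, cut at about 22% in these data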;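 further: 0% = DMSO only wells and the 100% control is not disclosed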
Rtt109 Vps75: blocks Candida albicans Rtt109/Vps75 acetyltransferase activity; Q5AAJ8; purified Rtt109/Vps75, ThioGlo CoA-SH fluorescence, 4 h; inhibition, % at 34.9 µM; actives 0.16% (n = 330,000); AID 540336;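 active means inhibition of at least 50% in every replicate; inconclusive means best replicate reaches 50% inhibition but some replicates fall short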
An asterisk follows results filed as active; i = inactive; ? = inconclusive; . = no result given; + = active, no number.

SMILES	H9c2 protect	Myeloid diff 2	DAGLB inhibitor	HGIII-sPLA2 inh	ABHD5 PLIN5 PPI	Rtt109 Vps75
CC1(C)C(O)=C(c2nc3ccccc3[nH]2)C(=N)N1c1ccccc1	7.3	+	7.2	0.5	8.9	.
CC(C)CN(C(=O)CSc1nnnn1C)C1CCS(=O)(=O)C1 (centres undefined)	-17.3	i	-0.9	-1.1	-2.8	-0.1
COc1ccc2c(/C=C/c3cc[n+](C)cc3)c[nH]c2c1	3.4	+	-2.6	-1.3	0.7	-1.7
CN(C)C(CNC(=O)c1ccc(-c2ccccc2)cc1)c1ccccc1 (centres undefined)	2.2	+	-0.5	-14.7	1.7	3.8
COc1cccc(NC(=O)CN(C)C(=O)Cc2n[nH]c(=O)c3ccccc23)c1	79.1*	i	0.4	-2.4	-6.0	9.4
O=C(COC(=O)c1cccc(O)c1)Nc1nnc(-c2ccccc2)o1	2.3	i	1.8	-1.7	2.9	-8.8
CCOc1cccc(/C=N/NS(=O)(=O)c2ccc(C)c([N+](=O)[O-])c2)c1O	-1.6	i	7.4	-5.2	-1.1	-4.9
O=C(COc1cccc(Cl)c1)Nc1cc(S(=O)(=O)N2CCOCC2)ccc1N1CCOCC1	8.0	+	0.7	6.3	-4.6	4.2
Cc1ccc(N=Cc2cc(Cl)cc(Cl)c2O)nc1	65.4*	i	3.7	-9.9	-3.5	8.3
COc1ccc(C(=O)/C=C2/c3ccccc3CC(C)(C)N2C)cc1	3.3	?	-1.5	11.4	-1.4	9.2
CCOc1cc(/C=N/N=C(N)N)ccc1OCc1ccc(Cl)cc1	-10.6	?	5.2	-16.8	4.7	44.0
COc1cc2c(cc1OC)C(c1ccc(-c3cc(Cl)ccc3Cl)o1)=NCC2	12.5	+	-15.5	.	6.0	-10.6
CN(C)c1ccc(C(=O)/C=C/c2ccc(Br)cc2)cc1	-4.7	i	-3.0	-3.1	4.7	.
CCOC(=O)NC(=O)c1cn(Nc2ccccc2C(F)(F)F)c(=O)[nH]c1=O	-2.5	i	5.6	-1.7	-5.5	2.3
O=c1c2c3nc4ccccc4nc3n(/N=C/c3ccco3)c2ncn1CCC1=CCCCC1	0.2	i	2.3	7.2	1.6	-7.8
Cc1c2c(nc3ccccc13)CC(C)(C)CC2=O	6.0	i	-1.6	5.0	-0.7	-20.4
O=C1NC(c2cccs2)Nc2ccccc21 (centres undefined)	66.3*	i	-2.8	0.3	5.9	2.4
Clc1ccc(-c2cc(-c3nnc4n3CCCCC4)c3ccccc3n2)cc1	-5.2	+	-1.5	-11.8	-2.4	2.8
Cc1ccc(S(=O)(=O)N2CCOCC2)cc1C(=O)NC1CCN(Cc2ccccc2)CC1	-9.5	i	0.2	-7.1	-4.0	-0.2
COc1ccc(CN2C(=O)C(Cc3ccccc3)Nc3ncnc(N4CCCCC4)c32)cc1 (centres undefined)	-0.6	i	-1.3	.	4.1	-3.1
CCc1cc(-c2nnn(CCC3COCCO3)c2CC)cc(CC)c1-c1cn(CCc2c[nH]c3ccccc23)nn1 (centres undefined)	-8.7	i	0.0	-61.1	-0.5	.
O=C(CCl)Nc1ccc(S(=O)(=O)NC2=NCCCCC2)cc1	-7.9	i	-1.9	-6.5	1.7	-13.0
CC(C)C(=O)N1CC[C@H]2[C@H](CCCN2Cc2cc(F)cc(F)c2)C1	.	.	.	1.4	.	.
CCOC(=O)C1=C(O)c2ccccc2C(=O)/C1=C\c1ccc(C)cc1	-14.6	+	5.3	.	20.5	1.8
CN(C)CCNC(=O)/C(=C/c1ccc(-c2cccc([N+](=O)[O-])c2)o1)NC(=O)c1ccccc1	7.4	i	1.3	-12.4	1.7	27.7
SMILES	H9c2 protect	Myeloid diff 2	DAGLB inhibitor	HGIII-sPLA2 inh	ABHD5 PLIN5 PPI	Rtt109 Vps75
Cc1noc(C)c1Cn1nc(C(=O)O)c2ccccc2c1=O	63.7*	i	-0.6	-1.8	-2.1	-5.9
Cc1cc(C)c(OCC(=O)Nc2nc(-c3ccccn3)cs2)c(C)c1	63.1*	i	-0.3	7.7	0.6	0.8
O=C(c1ccccc1)c1ccc(OC(=O)C2CCCCC2)cc1	-10.8	i	-8.6	-3.1	-4.9	-1.0
COC(=O)Cc1ccc(NC(=S)NCC(C)C)cc1	-2.3	i	-2.1	10.7	4.0	-8.7
COc1cc2c3nnc(-c4ccc(F)cc4)c-3cn(Cc3cccc(C)c3)c2cc1OC	-39.0	+	3.5	-17.6	2.9	-4.9
O=C(NCCCN1CCCC1=O)c1ccc(OC(F)(F)F)cc1	-7.3	i	-3.2	0.7	7.3	60.6*
COc1ccc(C2(C)NC(=O)N(CC(=O)Nc3c(C)n(C)n(-c4ccccc4)c3=O)C2=O)cc1 (centres undefined)	-0.6	i	0.3	-7.4	-12.6	1.0
Cc1ccc(-c2csc(N3CCC[C@@H]3C(=O)NCCn3c(-c4ccncc4)nc4ccccc43)n2)cc1	69.2*	i	-1.3	-6.8	10.9	-3.0
COc1cc(CNCc2ccc(C)cc2)cc(OC)c1OC	-3.0	i	-0.4	-9.2	1.3	50.5*
Nc1cccc2c1C(=O)N(c1ccccc1)C2=O	-1.0	i	0.2	-5.3	-6.6	-6.4
Nc1nc2c(ncn2COC(CO)CO)c(=O)[nH]1	16.1	+	0.0	0.8	-2.6	3.1
Cc1ccc(-n2cc3c(-c4cccc(Br)c4)nnc(C)c3n2)cc1	13.0	+	-23.7	-2.7	1.9	-4.4
O=C(c1cc(-c2ccco2)nn1-c1cccc(Cl)c1)N1CCCCC1	23.7	i	5.4	-7.5	47.9*	4.9
COC(=O)c1ccc(/C=C/C(=O)OCC(=O)c2ccc[nH]2)cc1	0.0	i	-1.8	1.7	9.5	1.2
N#Cc1ccccc1S(=O)(=O)N1CCN(C(=O)c2cc(=O)[nH]c3ccccc23)CC1	25.7	i	-2.9	1.5	-2.4	-2.3
Cc1ccc(C2=NN(S(C)(=O)=O)C(c3ccc4c(c3)OCO4)C2)cc1 (centres undefined)	-8.9	+	0.7	-8.1	0.7	9.6
COC(=O)Cn1cc(/C=C/c2cc[n+](C)cc2)c2ccccc21	8.0	+	-11.8	-15.7	1.1	0.5
CCOC(=O)c1ccccc1NS(=O)(=O)c1ccc(OCC)cc1	-8.0	+	-8.1	-10.4	3.0	-2.9
C#CCOCCOCCOCCNc1nc(N2CCN(C(=O)C([C@@H](C)O)n3cc([C@@H](N)CCCCN)nn3)CC2)nc(N2CCN(C(=O)[C@H](CCCCN)n3cc([C@@H](N)CC(N)=O)nn3)CC2)n1 (some centres undefined)	0.9	i	-2.4	1.4	-12.0	90.9*
Cc1c(N(C)S(=O)(=O)c2ccc(Cl)c(C(=O)NCC3CCCO3)c2)c(=O)n(-c2ccccc2)n1C (centres undefined)	-2.6	i	-1.0	3.7	0.7	0.3
Cc1cc(C)nc(-n2nc(C)cc2NC(=O)CN2CCc3ccccc3C2)n1	23.9	+	0.2	7.2	1.8	6.6
CNc1snc(C)c1C(=O)OC(C)C(=O)Nc1ccccc1 (centres undefined)	-9.3	i	1.1	6.4	-0.2	0.0
